Assay results as given in PubChem BioAssay AID2314 (National Center for Advancing Translational Sciences (NCATS), 2010).
The whole screen tested about 300,000 compounds, of which about 37,000 (12%) were called active. No stated cut-off is given here; in the data, active means max response mostly above about 13% (no sharp cut-off); inactive means mostly below about 14%. The sample as a whole holds a higher share of actives than the screen did.

Assay: Cycloheximide Counterscreen for Small Molecule Inhibitors of Shiga Toxin; further: read at 38.3 µM for the half of the compounds with a filed dose; 0% is about no effect
Details: cell reporter, cycloheximide protein synthesis inhibition counterscreen; active compounds read high

Compound	max response
CN(Cc1ccccc1)C(=O)COc1ccccc1	41.1% (active)
COC(=O)c1cc(NC(=O)c2nn(C)c(=O)c3ccccc23)cc(C(=O)OC)c1	-2.61% (inactive)
COCCn1cnc2c1c(=O)n(Cc1ccc(Br)cc1)c(=O)n2Cc1ccccc1	-1.88% (inactive)
COc1ccc2oc(-c3cccc(NC(=O)CSc4ccc(Cl)cc4)c3)nc2c1	14.3% (active)
CCOc1ccc2nc(NCCNS(=O)(=O)c3ccccc3)c(C#N)cc2c1	25.7% (active)
COc1ccc(C2CC(c3cccs3)=NN2C(=O)COC(=O)c2cc3ccccc3cc2O)cc1OC (centres undefined)	-1.77% (inactive)
CC(/C=N/NC(=O)c1cc(-c2ccc3ccccc3c2)n[nH]1)=C\c1ccco1	22.2% (active)
CC(C)(C)n1ncc2c(=O)n(Cc3ccc(Cl)cc3)cnc21	11.3% (inactive)
Cc1cccc(OCC(=O)Nc2ccc(NC(=O)c3ccco3)c(C)c2)c1	6.82% (inactive)
CCOC(=O)c1c(C)[nH]c(C(=O)NCc2ccccc2OC)c1C	17% (active)
O=C(Cc1cc(=O)[nH][nH]1)N/N=C/c1ccccc1[N+](=O)[O-]	-3.9% (inactive)
O=S(=O)(NC1CC2CCC1C2)c1ccc(Cl)cc1 (centres undefined)	-1.85% (inactive)
COc1cccc2sc(N(CCCN(C)C)C(=O)CCS(=O)(=O)c3ccccc3)nc12	11.6% (inactive)
COc1ccc(C[C@H](C(=O)O)N2C(=O)c3ccc(C(=O)O)cc3C2=O)cc1	-3.3% (inactive)
CCCC(=O)N(CCN1CCOCC1)c1nc2ccc(OCC)cc2s1	16.6% (inactive)
CC(=O)N(C)c1ccc(NC(=O)C(F)(F)F)cc1	-1.33% (inactive)
N#Cc1c(NC(=O)CCCl)sc2c1CCCCC2	21.9% (active)
CCN(CC)CCNC(=O)c1sc2ncn(CC(=O)Nc3ccc(C)c(Cl)c3)c(=O)c2c1C	-6.12% (inactive)
O=C(Nc1ccc(N2CCOCC2)cc1)c1ccc2c(c1)OCO2	36.8% (active)
CC(=O)CCS(=O)(=O)c1ccc(C)c(C)c1	27.6% (active)
CCOC(=O)/C(C#N)=C\c1c(C)cc(C)c(COC(C)=O)c1C	0.938% (inactive)
O=C(CN1CCC(O)(c2cccc(C(F)(F)F)c2)CC1)NCCc1ccccc1	-0.807% (inactive)

Compound	max response
Cc1cc(C)n(-c2cc(Oc3ccccc3)ncn2)n1	21.7% (inactive)
COc1ccc(OCC(=O)Nc2nnc(-c3ccco3)s2)cc1	-4.11% (inactive)
Cc1ccc(-n2ncc3c2CC(C)(C)CC3NC(=O)Cc2c(C)noc2C)cc1 (centres undefined)	1.83% (inactive)
N#CC1(NC(=O)COC(=O)CCN=C2NS(=O)(=O)c3ccccc32)CCCCC1	-3.22% (inactive)
Cc1cccc(N(C(=O)c2sc(C)nc2C)C(C(=O)NCC2CCCO2)c2ccccc2)c1 (centres undefined)	-2.65% (inactive)
COc1ccc(-c2csc(N3CCN(Cc4ccc5c(c4)OCO5)CC3)n2)cc1	-4.44% (inactive)
Cn1cccc1Cc1nnc(SCC(=O)NCc2ccc3c(c2)OCO3)n1CCc1ccccc1	1.14% (inactive)
COc1cccc(OCC(=O)Nc2ccccc2C(N)=O)c1	34.1% (active)
c1n[nH]c(NCc2ccc3c(c2)OCO3)n1	-1.69% (inactive)
COc1ccc(C(=O)NC2CC2)cc1OC1CCN(C/C=C/c2ccccc2)CC1	2.49% (inactive)
Cc1ccc(C)n1-c1ccncc1	-5.57% (inactive)
COc1ccc(CN2CCc3nc(Nc4ccccc4)ncc3C2)c(OC)c1OC	12.2% (inactive)
CC1(C)OC(=O)N2CCc3ccccc3C21C (centres undefined)	-1.95% (inactive)
Cc1nn(-c2ccccc2)c(Cl)c1C(=O)Nc1ccccc1	24.4% (active)
COc1ccc(C(C(=O)NC(C)(C)C)N(Cc2ccc(F)cc2)C(=O)CCC(=O)Nc2cc(C)on2)cc1 (centres undefined)	-0.261% (inactive)
O=C(Nc1ccc(F)cc1)C1CCN(C(=O)c2ccc([N+](=O)[O-])cc2)CC1	3.26% (inactive)
O=S(=O)(c1ccc(Cl)cc1)c1nc(-c2ccccc2F)oc1NCCN1CCOCC1	0.972% (inactive)
CCOc1ccc(S(=O)(=O)N2CCN=C2Cc2ccccc2)cc1C	-7.25% (inactive)
CCCn1cc(S(=O)(=O)c2ccc(C)cc2)c(=O)c2cc(OCC)ccc21	-2.9% (inactive)
N#CCC(=O)N/N=C/c1cn(Cc2ccc3ccccc3c2)c2ccccc12	1.05% (inactive)
CCOC(=O)c1cc2cc(C)ccc2[nH]1	39.7% (active)
O=C(Oc1ccc(C(=S)N2CCOCC2)cc1)c1ccc(F)cc1	-3.82% (inactive)

Compound	max response
O=C(NCc1cccs1)c1ccc2c(c1)ncn2C1CCCC1	31.8% (active)
Cc1ccc(NS(=O)(=O)c2c(C)[nH]c(C)c2C(=O)N2CCCCC2)c(C)c1	18% (inactive)
C=CCOc1cccc(CNCc2cccnc2)c1	1.07% (inactive)
O=C(NNc1ccccc1Cl)C(O)(c1cccc(C(F)(F)F)c1)c1cccc(C(F)(F)F)c1	-4.75% (inactive)
Cc1cccc(NC(=O)c2cc([N+](=O)[O-])ccc2N2CCN(C)CC2)c1	-4.47% (inactive)
O=C(NNC(=S)Nc1ccc(F)cc1)[C@H]1C[C@@H]1c1ccccc1	-2.55% (inactive)
N#C[C@]1(S(=O)(=O)c2ccccc2)C[C@@H]2ON=C(c3cccc(Br)c3)[C@@H]2C1	0.173% (inactive)
CCc1ccc2nc(N(CCCN(C)C)C(=O)c3ccc4c(c3)OCCO4)sc2c1	1.67% (inactive)
CNS(=O)(=O)c1ccc(NC(=O)Nc2ccc3c(c2)OCO3)cc1	46.9% (active)
COc1ccc(C(=O)Nc2ccc(NC(=O)C(C)C)nc2)cc1	2.34% (inactive)
Cc1ccc(CS(=O)Cc2ccc(C(=O)N3CCOCC3)o2)cc1 (centres undefined)	0.901% (inactive)
CCOC(=O)N1CCN(S(=O)(=O)c2ccc(Br)cc2)CC1	-0.649% (inactive)
CCOc1ccc2c(c1)c(=O)c(S(=O)(=O)c1ccc(C)cc1)cn2CC	-0.573% (inactive)
Nc1nnc(SCC(=O)Nc2ccc3nc(SCC(=O)Nc4ccccc4)sc3c2)s1	33.9% (active)
O=C(NCc1ccccc1Cl)c1csc2c1CCCCC2	-0.0989% (inactive)
Cc1c(NC(=O)Nc2ccccc2)cccc1[N+](=O)[O-]	-0.54% (inactive)
Oc1c(Cl)cc(Cl)cc1/C=N/c1ncn[nH]1	-3.31% (inactive)
N#CC(=C1CCCC1)c1nc(-c2ccc(Cl)cc2)cs1	27.6% (inactive)
O=C(CSc1nc2ccccc2o1)N1CCN(c2ccc(Cl)cc2)CC1	3.68% (inactive)
O=C(Nc1cccc(Br)c1)c1ccc2snnc2c1	26.9% (active)
